NADH coupling – inhibitors of PK/LDH coupling enzymes, profiling panel, artefact control, biochemical, MLSMR library | AID 774, 2007 | hit rate 0.02% among 65,000 | coupled PK/LDH NADH assays, four targets | IC50, µM (top dose mostly 10 µM), for the others: top-dose inhibition;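 active = single-dose screening hits from any of four coupled enzyme assays that gave an IC50 when retested across doses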;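 also: the DPM-DC format reads NADH fluorescence rather than 340 nm absorbance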
A340 absorber – compound light absorbance at 340 nm, profiling panel, artefact control, biochemical, MLSMR library, data from PS, PMK, MK assays; compound absorbance at 340 nm, fold over control; fold change at 10 µM; 65,000 tested, under 10 active; AID 708, 2007;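 active = at 10 µM dose, initial 340 nm absorbance at least 2 fold that of control wells; inactive = change under 2 fold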;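 also: initial absorbance extrapolated from kinetic A340 decline of NADH oxidation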
PMK inhibit – S. pneumoniae PMK inhibitors, primary screen, biochemical, mevalonate pathway, pilot trial included; AID 539, 2006; inhibition, % at 10 µM; purified PMK, PK/LDH-coupled NADH absorbance 340 nm; hit rate 0.49% among 65,000;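 active = top-ranked compounds by inhibition in the single 10 µM screen, taking a fixed number of the strongest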;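 also: 0% = full reaction with DMSO carrier and 100% = background rate without enzyme reaction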
Spn MK inh – S. pneumoniae MK inhibitors, primary screen, biochemical, PK/LDH-coupled NADH absorbance; hit rate 0.48% among 65,000; mevalonate kinase [Streptococcus pneumoniae D39]; inhibition, % at 10 µM; purified MK, PK/LDH-coupled NADH absorbance 340 nm;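 active = ranked among the strongest by inhibition in the single 10 µM screen, a fixed top-ranked set picked for dose follow-up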
Fluor 339 460 – intrinsic fluorescence of library compounds, ex339/em460 – biochemical, MLSMR library, data from DPM-DC assay, artefact control, profiling panel. compound autofluorescence, ex339/em460 nm, NADH buffer; hits give high values; 1 = no-compound wells, NADH background. hit rate 5.5% among 65,000. fluorescence fold increase at 10 µM. AID 709, 2007;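 active = at 10 µM, mean starting fluorescence two-fold or more over control wells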;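 also: signal is the first read of a kinetic run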
Spn DPM-DC inh – S. pneumoniae DPM-DC inhibitors, primary screen, biochemical, PK/LDH-coupled NADH fluorescence. purified DPM-DC. calls only at 10 µM. diphosphomevalonate decarboxylase (Streptococcus pneumoniae D39). hit rate 0.49% among 65,000;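 active = the 320 compounds with the highest percent inhibition in the single-dose primary screen, excluding strongly autofluorescent ones, cut at about 32% in these data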;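 also: kinetic rate of NADH fluorescence loss reporting ADP formed by the decarboxylase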
Active calls of the source: *; i = inactive; · = no result given; + = active, no number. Most compounds without a hit are left out; they make up all but 6.8% or so of the library.

SMILES	NADH coupling	A340 absorber	PMK inhibit	Spn MK inh	Fluor 339 460	Spn DPM-DC inh
CCOc1ccc(-c2cc(NC(=O)Cn3ncc4c3-c3ccccc3OC4)on2)cc1OCC	4%	1	7	5	1.1	i
CCOC(=O)c1cc2c(=O)n3cccc(C)c3nc2n(Cc2ccccc2Cl)c1=N	7%	1	9	7	1.9	i
Cc1cccn2c(=O)c(C=Nc3ccccc3)c(NCCO)nc12	11%	1.1	11	5	2.4*	i
CCOC(=O)c1cc2c(=O)n3ccccc3nc2n(CCCOC)c1=NC(=O)c1cccnc1	5%	1.1	0	8	1.7	i
O=C(OCC#CCSc1nnc(-c2cccc3ccccc23)o1)c1cccs1	4%	1.1	3	8	2.2*	i
CCNC(=O)N(C(=O)NCC)n1c(C)nnc1C	1%	0.99	1	0	1	i
COc1ccc(S(=O)(=O)N2CCC(N3CCCCC3)CC2)cc1	12%	1	4	32	1.1	i
O=C(C1CCN(S(=O)(=O)c2cccc3cccnc23)CC1)N1CCN(C2CCCC2)CC1	0%	1	0	0	1.1	i
Cc1ccc(NC(=O)CCSc2nnnn2-c2ccc3c(c2)OCO3)cc1C	7%	1	5	12	1.1	i
O=C(Nc1ccc2nn(-c3ccccc3)nc2c1)c1cccnc1	4%	1.1	1	12	1.3	i
Cn1c(=O)n(C)c2cc(/C=N/n3cnnc3)ccc21	10%	1.2	11	5	2.8*	i
COC(=O)Cn1ncc2c(C)n(Cc3ccccc3)c(C)c2c1=O	1%	0.98	0	3	1.1	i
COc1ccccc1-c1nc(C#N)c(N2CCN(Cc3ccccc3)CC2)o1	18%	1	13	12	3.1*	i
CC(C)(C)N1C(=O)Cc2c1nc(N)c1c(N)nc(N3CCCCC3CO)c(C#N)c21 (stereo not drawn)	8%	1	15	0	4.8*	·
COCCn1cc(C(=O)N2CCN(C)CC2)c2c3ccccc3n(C)c2c1=O	6%	1.1	11	0	4.6*	·
CN1C(=O)c2oc3ccc(Br)cc3c(=O)c2C1c1ccncc1 (stereo not drawn)	8%	1	16	6	1	i
COc1ccc2c(c1)C1(C)CC(C)(C)N2C(=O)N1c1ccccc1 (stereo not drawn)	10%	0.98	0	2	1.4	+
COCCNC(=O)C1CCCN(c2nn3c(=O)cc(C)nc3s2)C1 (stereo not drawn)	11%	1	33*	0	1	i
CC1(C(=O)N(CC(=O)NC2CCCC2)Cc2ccco2)CC(=O)N=C2C=CC=CN21 (stereo not drawn)	7%	1	8	6	4.8*	·
COc1ccc2nc(NC(=O)c3cccc(OCc4c(C)noc4C)c3)sc2c1	6%	1	6	6	4*	·
CCCc1nc(-c2cc3ccc(C)cc3[nH]c2=O)no1	7%	1.1	6	7	2.2*	·
O=C(NCc1cccs1)c1cc2c(s1)-c1ccccc1OC2	4%	1	1	5	2.4*	·
CCCn1c(NC(=O)c2ccccc2)nc2ccccc21	2%	1.1	0	7	1.2	i
O=C(Nc1ccc(-c2noc(COc3ccccc3Cl)n2)cc1)c1ccco1	12%	0.8	32*	3	1	i
COc1ccc(-c2cc(C(F)(F)F)n3ncc(C(=O)NCc4ccco4)c3n2)cc1	3%	1.1	0	6	2.2*	·
O=c1c(-c2ccc(Br)cc2)coc2c(CN3CCOCC3)c(O)ccc12	4%	1.1	7	1	3*	·
N#Cc1nc(-c2ccc(F)cc2)oc1NCc1ccccc1	1%	1.1	1	0	2.2*	·
COC(=O)c1[nH]c2ccc(C)cc2c1NC(=O)CN1CCc2cc(OC)c(OC)cc2C1	14%	1	15	10	2.2*	i
COc1ccc(NC(=O)C2CCC(C)(C(=O)O)C2(C)C)cc1 (stereo not drawn)	0%	1.1	0	0	1.1	i
Cn1c(=O)c2c(-c3ccccc3)n3c4ccccc4ncc3c2n(C)c1=O	7%	1.1	6	7	3.9*	·

Source: PubChem BioAssay
